# From PubChem BioAssay
# Test: viability loss with induced miR-34 in A549 – imaging, A549 dox-inducible miR-34, nuclei and caspase counts, primary screen (AID 1347080); also: test concentration not given here
# Conditions: A549 miR-34 inducible, Hoechst nuclei count, 48 h; measured here: total cells with miR-34 induction; stronger effect = lower value
row,SMILES,cell count
1,O=C(O)/C=C/CCCCCCCCC(=O)O,5830
2,CCCCCCCCCCCSCC(=O)O,6160
3,O=C1N[C@@H]2[C@@H](O)[C@@H](O)[C@H](O)[C@@H](CO)N2C1=O,4980
4,NC(=O)c1cccc(-c2cccc(OC(=O)NCCCCCCc3ccccc3)c2)c1,5110
5,CCCCC[C@H](O)/C=C/[C@H]1CC[C@@H](O)[C@@H]1CCCCCCC(=O)O,6100
6,CCCCCCCCCCCCCCCC(=O)NC(CO)CO,5260
7,CC(=O)[C@H]1[C@H](C#N)C[C@H]2[C@@H]3CC=C4C[C@@H](O)CC[C@]4(C)[C@H]3CC[C@@]21C,5370
8,CCCCCCCCCCCCC/C=C/[C@H](O)[C@@H](CO)NC(=O)CCCCCCCCCCCCCCCCCCCCCCC,5890
9,O=C(O)CCC/C=C\C[C@H]1C(=O)C=C[C@@H]1CC[C@@H](O)CCc1ccccc1,6220
10,CC(C)CCCC(C)CCCC(C)CCCC(C)CC(=O)O (stereo not drawn),5990
11,CCCCCCCC/C=C\CCCCCCCC(=O)Nc1c(C(C)C)cccc1C(C)C,5690
12,CCCc1oc(CCC(=O)O)c(C(=O)O)c1C,5170
13,CCCCC(C)(C)[C@H](O)/C=C/[C@H]1[C@H](O)CC(=O)[C@@H]1CCCCCCC(=O)O,5660
14,O=P(O)(O)OC1[C@@H](O)[C@H](O)C(O)[C@H](O)[C@@H]1O (stereo partly drawn),5550
15,CCCCCC(=O)/C=C/[C@H]1[C@H](O)CC(=O)[C@@H]1CCCCCCC(=O)O,5840
16,NCc1cccc2ccncc12,5270
17,O=C(O)CCC/C=C\C[C@@H]1[C@@H](/C=C/[C@H](O)CCc2ccccc2)[C@H](O)C[C@@H]1O,5340
18,CCCCC[C@H](O)/C=C/[C@@H]1[C@@H](C/C=C/CCCC(=O)O)[C@H](O)C[C@H]1O,5260
19,CC\C=C/C=C/C=C/C=C\CCCCCCCC(=O)O,4740
20,CCCCCCCCCCCCCCCNC(=O)C1CCCCC1,6830

row,SMILES,cell count
1,CCCC/C=C\CCCCCCCC(=O)OC,5700
2,CC/C=C\C/C=C\C/C=C\CCCCCCCC(=O)OCC,5180
3,O=C(O)CCC/C=C\C[C@@H]1[C@@H](/C=C/[C@@H](O)COc2ccccc2)[C@H](O)C[C@@H]1O,6410
4,COc1ccc(/C=C/C(=O)CC(=O)/C=C/c2cccc(O)c2OC)cc1O,3510
5,Cn1c([N+](=O)[O-])cc[n+]1C,8620
6,O=C(O)CCC/C=C\C[C@H]1[C@@H](/C=C/[C@@H](O)CCc2ccccc2)[C@H](O)C[C@H]1O,5150
7,Nc1nc2c([nH]c(=O)n2[C@@H]2O[C@H](CO)[C@@H](O)[C@H]2O)c(=O)[nH]1,5770
8,CCCCC[C@H](O)/C=C/[C@@H]1[C@H]2C/C(=C\CCCC(=O)O)C[C@H]2C[C@H]1O,6140
9,CCCCC[C@H](O)/C=C/[C@H]1CC[C@H](O)[C@@H]1CCCCCCC(=O)O,6200
10,C=C1C[C@H](O)[C@H](C/C=C\CCCC(=O)O)[C@H]1/C=C/[C@@H](O)CCCCC,5940
11,CC(C)OC(=O)CCC/C=C\C[C@@H]1[C@@H](/C=C/[C@H](O)C2Cc3ccccc3C2)[C@@H](F)C[C@@H]1O,5350
12,CCCCCCCCCCCCCCCCOC[C@H](COP(=O)([O-])OCC[N+]1(C)CCCC1)OC(C)=O,5250
13,COc1ccc2c(c1)c(CC(=O)Nc1cccnc1)c(C)n2C(=O)c1ccc(Cl)cc1,5760
14,CCCCCCCCCCCCCCCCOC[C@H](COP(=O)([O-])OCC[N+](C)(C)C)SC(C)=O,4720
15,CCCCC/C=C/C=C1/C=CC(=O)[C@@H]1C/C=C\CCCC(=O)O,5680
16,C#CCOc1ccccc1CCCCCC(=O)O,5930
17,CCCCC[C@H](O)/C=C/[C@@H]1[C@@H](C/C=C\CCCC(=O)OCC(O)CO)[C@@H](O)C[C@H]1O (stereo partly drawn),5810
18,O=C(CN=C(c1ccccc1)c1ccccc1)OCc1ccccc1,5290
19,O=c1[nH]cc(CO)c(=O)[nH]1,5770

# Same assay, conditions: A549 miR-34 inducible, Hoechst nuclei count, 48 h; measured here: total cells without miR-34 induction
row,SMILES,cell count
1,O=C(O)/C=C/CCCCCCCCC(=O)O,5890
2,CCCCCCCCCCCSCC(=O)O,5890
3,O=C1N[C@@H]2[C@@H](O)[C@@H](O)[C@H](O)[C@@H](CO)N2C1=O,5410
4,NC(=O)c1cccc(-c2cccc(OC(=O)NCCCCCCc3ccccc3)c2)c1,5650
5,CCCCC[C@H](O)/C=C/[C@H]1CC[C@@H](O)[C@@H]1CCCCCCC(=O)O,6900
6,CCCCCCCCCCCCCCCC(=O)NC(CO)CO,5440
7,CC(=O)[C@H]1[C@H](C#N)C[C@H]2[C@@H]3CC=C4C[C@@H](O)CC[C@]4(C)[C@H]3CC[C@@]21C,5300
8,CCCCCCCCCCCCC/C=C/[C@H](O)[C@@H](CO)NC(=O)CCCCCCCCCCCCCCCCCCCCCCC,6010
9,O=C(O)CCC/C=C\C[C@H]1C(=O)C=C[C@@H]1CC[C@@H](O)CCc1ccccc1,6690
10,CC(C)CCCC(C)CCCC(C)CCCC(C)CC(=O)O (stereo not drawn),6040
11,CCCCCCCC/C=C\CCCCCCCC(=O)Nc1c(C(C)C)cccc1C(C)C,5700
12,CCCc1oc(CCC(=O)O)c(C(=O)O)c1C,5840
13,CCCCC(C)(C)[C@H](O)/C=C/[C@H]1[C@H](O)CC(=O)[C@@H]1CCCCCCC(=O)O,6020
14,O=P(O)(O)OC1[C@@H](O)[C@H](O)C(O)[C@H](O)[C@@H]1O (stereo partly drawn),6010
15,CCCCCC(=O)/C=C/[C@H]1[C@H](O)CC(=O)[C@@H]1CCCCCCC(=O)O,5690
16,NCc1cccc2ccncc12,5780
17,O=C(O)CCC/C=C\C[C@@H]1[C@@H](/C=C/[C@H](O)CCc2ccccc2)[C@H](O)C[C@@H]1O,5830
18,CCCCC[C@H](O)/C=C/[C@@H]1[C@@H](C/C=C/CCCC(=O)O)[C@H](O)C[C@H]1O,5540
19,CC\C=C/C=C/C=C/C=C\CCCCCCCC(=O)O,5410
20,CCCCCCCCCCCCCCCNC(=O)C1CCCCC1,6070

row,SMILES,cell count
1,CCCC/C=C\CCCCCCCC(=O)OC,5570
2,CC/C=C\C/C=C\C/C=C\CCCCCCCC(=O)OCC,5770
3,O=C(O)CCC/C=C\C[C@@H]1[C@@H](/C=C/[C@@H](O)COc2ccccc2)[C@H](O)C[C@@H]1O,6700
4,COc1ccc(/C=C/C(=O)CC(=O)/C=C/c2cccc(O)c2OC)cc1O,3790
5,Cn1c([N+](=O)[O-])cc[n+]1C,9670
6,O=C(O)CCC/C=C\C[C@H]1[C@@H](/C=C/[C@@H](O)CCc2ccccc2)[C@H](O)C[C@H]1O,5310
7,Nc1nc2c([nH]c(=O)n2[C@@H]2O[C@H](CO)[C@@H](O)[C@H]2O)c(=O)[nH]1,5600
8,CCCCC[C@H](O)/C=C/[C@@H]1[C@H]2C/C(=C\CCCC(=O)O)C[C@H]2C[C@H]1O,6660
9,CCCCC[C@H](O)/C=C/[C@H]1CC[C@H](O)[C@@H]1CCCCCCC(=O)O,6420
10,C=C1C[C@H](O)[C@H](C/C=C\CCCC(=O)O)[C@H]1/C=C/[C@@H](O)CCCCC,6010
11,CC(C)OC(=O)CCC/C=C\C[C@@H]1[C@@H](/C=C/[C@H](O)C2Cc3ccccc3C2)[C@@H](F)C[C@@H]1O,5450
12,CCCCCCCCCCCCCCCCOC[C@H](COP(=O)([O-])OCC[N+]1(C)CCCC1)OC(C)=O,6400
13,COc1ccc2c(c1)c(CC(=O)Nc1cccnc1)c(C)n2C(=O)c1ccc(Cl)cc1,5780
14,CCCCCCCCCCCCCCCCOC[C@H](COP(=O)([O-])OCC[N+](C)(C)C)SC(C)=O,5130
15,CCCCC/C=C/C=C1/C=CC(=O)[C@@H]1C/C=C\CCCC(=O)O,5960
16,C#CCOc1ccccc1CCCCCC(=O)O,5330
17,CCCCC[C@H](O)/C=C/[C@@H]1[C@@H](C/C=C\CCCC(=O)OCC(O)CO)[C@@H](O)C[C@H]1O (stereo partly drawn),6170
18,O=C(CN=C(c1ccccc1)c1ccccc1)OCc1ccccc1,6050
19,O=c1[nH]cc(CO)c(=O)[nH]1,5720
